Measurements as given in PubChem BioAssay (NCATS).
Results filed as inconclusive are left out. Where a call stands in place of a potency, no number is given. Activity calls are given as the source filed them. Calls follow the shape of the dose curve; as a rule, active = well fitted inhibition curve with a large enough effect; inconclusive = small, poorly fitted or top-dose-only effect; inactive = no such curve, though single readings can be large or run the other way.

Key:
[1] = test system: Zika virus NS2B-NS3 protease (unlinked complex); assay: Primary screen GU Rhodamine qHTS for Zika virus inhibitors: Unlinked NS2B-NS3 protease assay (AID 1347159); also: nearly all actives have a fitted effect of over 60% in size; also: potency is read from the fitted curve at half-maximal effect
Summary of the method: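 Compounds, tested up to 114 microM, were incubated for 15 minutes with 25 nM unlinked NS2B-NS3 protease at pH 8.0. Cleavage of 1.5 microM Rhodamine110 substrate was then followed by fluorescence for 15 minutes.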

[2] = test system: Zika virus NS2B-NS3 protease (linked construct); assay: Primary screen NINDS Rhodamine qHTS for Zika virus inhibitors (AID 1347160); also: nearly all actives have a fitted effect of over 55% in size
Summary of the method: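 Percent inhibition, normalized to uninhibited and enzyme-free controls, is fitted to a 4-parameter Hill equation. Fluorescence change comes from a 15-min cleavage of 1.5 microM bis-peptide Rhodamine110 substrate by 25 nM linked NS2B-NS3 at room temperature.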

SMILES	Potency [1]	Potency [2]
COc1ccc(-c2c(-c3cc(C(=O)O)ccn3)ncn2C)cc1	inactive	inactive
CC1CCC2(C(=O)O)CCC3(C)C(=CCC4C5(C)CCC(OC(=O)/C=C/c6ccccc6)C(C)(C)C5CCC43C)C2C1C (stereo not drawn)	inactive	inactive
COc1cc(N2CCOCC2)ccc1Nc1ncc(Cl)c(Nc2ccccc2NS(C)(=O)=O)n1	inactive	inactive
O=C1C=CC2OC(c3ccccc3)C(O)C2O1 (stereo not drawn)	inactive	inactive
Cc1cnc(NC(=O)Nc2cc(Br)c(C)cc2OCC2CNCCO2)cn1 (stereo not drawn)	inactive	inactive
CCOc1cc2ncc(C#N)c(Nc3ccc(F)c(Cl)c3)c2cc1NC(=O)/C=C/CN(C)C	inactive	inactive
COc1ccc(C2(O)c3ccccc3NC(=O)C2O)cc1 (stereo not drawn)	inactive	inactive
CC(=O)OC1C[C@]2(C)C(O)CC(C)=C[C@H](OC(=O)c3ccc(O)cc3)C2[C@]1(O)C(C)C (stereo partly drawn)	inactive	inactive
O=[N+]([O-])c1cccc2[nH]c(CNc3nc(N4CCOCC4)nc4c3ncn4-c3ccsc3)nc12	89.1 µM (active)	inactive
COc1ccc(CCO[C@@H]2CCCC[C@H]2N2CC[C@@H](O)C2)cc1OC	inactive	inactive
Cc1ccc(S(=O)(=O)c2ccc([N+](=O)[O-])o2)cc1	inactive	inactive
Cc1ccc(-c2ccc3ncc4c(c3n2)n(C2CCN(C(=O)[C@H](C)O)CC2)c(=O)n4C)cn1	inactive	inactive
O=C(CO)[C@@H](O)[C@H](O[C@@H]1O[C@H](CO)[C@H](O)[C@H](O)[C@H]1O)[C@H](O)CO	inactive	inactive
CC[C@H]1OC(=O)[C@H](C)[C@@H](O[C@H]2C[C@@](C)(OC)[C@@H](O)[C@H](C)O2)[C@H](C)[C@@H](O[C@@H]2O[C@H](C)C[C@H](N(C)C)[C@H]2O)[C@](C)(O)C[C@@H](C)C(=O)[C@H](C)[C@H]2OC(=O)O[C@@]21C	inactive	inactive
CC(=O)c1cc(C(=O)N[C@@H](C)Cn2ccc(-c3ccc(C#N)c(Cl)c3)n2)[nH]n1	inactive	inactive
Nc1ccc(-c2cccc3c(=O)cc(N4CCOCC4)oc23)cc1	inactive	inactive
CN[C@H](CC(C)C)C(=O)N[C@H]1C(=O)N[C@@H](CC(N)=O)C(=O)N[C@H]2C(=O)N[C@H]3C(=O)N[C@H](C(=O)N[C@H](C(=O)O)c4cc(O)cc(O)c4-c4cc3ccc4O)[C@H](O[C@H]3C[C@](C)(N)[C@@H](O)[C@H](C)O3)c3ccc(c(Cl)c3)Oc3cc2cc(c3O[C@@H]2O[C@H](CO)[C@@H](O)[C@H](O)[C@H]2O[C@H]2C[C@](C)(NCc3ccc(-c4ccc(Cl)cc4)cc3)[C@@H](O)[C@H](C)O2)Oc2ccc(cc2Cl)[C@H]1O	inactive	inactive
Cc1c[nH]c2nccc(Oc3c(F)cc(Nc4cc(Cl)nc(N)n4)cc3F)c12	inactive	inactive
CCCCc1nc2cc(/C=C/C(=O)NO)ccc2n1CCN(CC)CC	inactive	inactive
Cc1cc(O)c(-c2ccc([C@@H](C)CN(C)C)cc2)c2c1[nH]c(=O)c1sccc12	inactive	inactive
CNC(=O)c1ccccc1Nc1nc(Nc2ccc3c(c2OC)CCC[C@@H](N2CCN(CCO)CC2)C3)ncc1Cl	inactive	inactive
Nc1ncnc2c1ncn2CCNCCCCCO	inactive	inactive
COc1cc(/C=C/CO)cc(OC)c1O[C@@H]1O[C@H](CO[C@@H]2O[C@H](CO)[C@@H](O)[C@H](O)[C@H]2O)[C@@H](O)[C@H](O)[C@H]1O	inactive	inactive
CC(C)=CCC[C@](C)(O[C@@H]1O[C@H](CO)[C@@H](O)[C@H](O)[C@H]1O)[C@H]1CC[C@]2(C)[C@@H]1[C@H](O)CC1[C@@]3(C)CC[C@H](O)C(C)(C)C3[C@@H](O[C@@H]3O[C@H](CO)[C@@H](O)[C@H](O)[C@H]3O)C[C@]12C (stereo partly drawn)	inactive	inactive
COc1cc(C(=O)O)ccc1OC1OC(CO)C(O)C(O)C1O (stereo not drawn)	inactive	inactive
COc1ccccc1NC(=O)OCC1CCN(C(=O)OC(C)(C)C)CC1	inactive	inactive
CC(C)c1c2cc(-c3ccnc(NC4CCC(NC5CCOCC5)CC4)n3)ccc2nn1C (stereo not drawn)	inactive	inactive
Nc1nc(-n2cc(C(=O)O)c(=O)c3cc(F)c(N4CC(O)C4)c(Cl)c32)c(F)cc1F	inactive	inactive
CN1CCN(Cc2ccc(-c3cnc4[nH]cc(-c5ccc6[nH]ccc6c5)c4c3)cc2)CC1	inactive	inactive
